The nature of the test: HTRF spectral interference by compounds, SAR follow-up, artefact control, biochemical, fluorescence ratio (AID 2496). The note with it: HTRF spectral interference counter-screen. In general terms: TR-FRET usually uses a lanthanide donor and a delayed reading to cut background.

A number with no mark means an inactive call. The source made the active and inactive calls. Cut-off read from the data, not from the text of the source: active = IC50 below about 40 µM; inactive = the rest.

What is called IC50 is the midpoint of a concentration-inhibition curve.

In the case of `CN(C(=O)COC(=O)c1cc(-c2ccco2)nc2ccccc12)C1CCS(=O)(=O)C1` (configuration not stated), the IC50 was 26.6 µM (active).

In the case of `CC(/C=C/c1ccco1)=NNC(=O)c1cccnc1`, the IC50 was > 50 µM.

Consider `CN(CCC#N)C(=O)COC(=O)c1c2c(nc3ccccc13)/C(=C/c1ccco1)CC2`, for which the IC50 was 8.9 µM (active).

`CCOC(=O)N1CCN(C(=O)c2ccc3nc(-c4ccco4)c(-c4ccco4)nc3c2)CC1`: the IC50 is 6.55 µM (active).

`CCN(CC)C(=O)COC(=O)c1cc(-c2ccco2)nc2ccccc12`: the half-inhibitory concentration (IC50) was 16.4 µM (active).

As to `CCNC(=O)COC(=O)c1cc(-c2ccco2)nc2ccccc12`, the IC50 was > 50 µM.

As for `O=C(COC(=O)c1c2c(nc3ccccc13)/C(=C/c1ccco1)CC2)NC1CCCC1`, the IC50 was 4.42 µM (active).

`CC(=O)NS(=O)(=O)c1ccc(NC(=O)/C=C/c2ccc(C)o2)cc1`: the IC50 is > 50 µM.

With `Cc1ccc(/C=C/C(=O)N2CCN(c3ncccn3)CC2)o1`, the IC50 was > 50 µM.

`Nc1ncnc2oc(-c3ccco3)c(-c3ccco3)c12`: the IC50 is > 50 µM.

Regarding `CC(/C=C/c1ccco1)=NNC(=O)c1cc(C)[nH]n1`, the IC50 is > 50 µM.

As for `CCN(CC)CCNC(=O)c1cc(-c2ccco2)nc2ccccc12`, the IC50 is 19.8 µM (active).

With `CC(=O)Oc1ccc(N2C(=O)C3C(C2=O)C2(C)C=CC3(C)O2)cc1` (configuration not stated), the IC50 was 2.86 µM (active).

`O=C(NC1CCCC1)c1ccc2nc(-c3ccco3)c(-c3ccco3)nc2c1`: the IC50 is > 50 µM.

For `Cc1ccc(/C=C/C(=O)NCc2ccc(S(N)(=O)=O)cc2)o1`, the IC50 was > 50 µM.

Take `O=C(Nc1ccc2nc(-c3ccco3)c(-c3ccco3)nc2c1)N1CCOCC1`: the IC50 is 7.32 µM (active).

In the case of `CCCc1ccc(/C=C2\C(=O)c3ccccc3C(O)=C2C(=O)OCC)cc1`, the IC50 was > 50 µM.

With `CCOC(=O)c1sc2nc(-c3ccco3)c3c(c2c1N)CC(C)(C)OC3`, the IC50 is > 50 µM.

`COc1ccc(NC(=O)c2cc(-c3ccco3)nc3ccccc23)cc1S(=O)(=O)N1CCOCC1`: the IC50 was 37.2 µM (active).

On to `COc1ccc(CCNC(=O)c2cc(-c3ccco3)nc3ccccc23)cc1`, for which the 50% inhibitory concentration (IC50) is 15 µM (active).

`CCCCc1ccc(/C=C2\C(=O)c3ccccc3C(O)=C2C(=O)OCC)cc1`: the IC50 was 4.14 µM (active).

Take `O=C(CSc1ccc(Cl)cc1)Nc1cccc(-c2nc3ccccc3[nH]2)c1`: the IC50 was 12.8 µM (active).

In the case of `Cc1ccc(S(=O)(=O)N(C)C)cc1NC(=O)c1cc(-c2ccco2)nc2ccccc12`, the IC50 is > 50 µM.

Consider `O=C(NN=Cc1ccc(F)cc1)c1cc(-c2ccco2)nc2ccccc12`, for which the IC50 is > 50 µM.

As for `Nc1ccc(-c2nc3c(Cl)c(N)ccc3[nH]2)cc1`, the IC50 was 5.59 µM (active).

As to `CNc1nc(-c2ccccc2)[n+](-c2ccc(C)cc2)s1`, the IC50 was > 50 µM.

On to `Nc1c(C(=O)NC2CC2)sc2nc3c(c(-c4ccco4)c12)CC/C3=C/c1ccco1`, for which the IC50 was 2.98 µM (active).

These data come from PubChem BioAssay AID2496 (Sanford-Burnham Center for Chemical Genomics, 2010).
